# Experimental data: PubChem BioAssay (NCATS)
# Results filed as inconclusive are left out. Values without a mark were called inactive. The source made the active and inactive calls. Calls follow the shape of the dose curve; as a rule, active = well fitted cell-killing curve with a large enough effect; inconclusive = small, poorly fitted or top-dose-only effect; inactive = no such curve, though single readings can be large or run the other way.
# Test: qHTS of pediatric cancer cell lines to identify multiple opportunities for drug repurposing: Primary screen for SK-N-MC cells (AID 1347093)
# Settings: SK-N-MC viability, CellTiter-Glo luminescence, 48 h; series mostly up to 46 µM; activity change, negative = cytotoxic: at the top concentration
# Text: Drug repurposing or repositioning has been offered as a strategy for drug development in oncology programs. This approach has special potential for childhood cancers and other rare or orphan diseases, where the expected return on new drug development has been a disincentive to pharmaceuticals.
# In this project we exploit the poly-pharmacology of drugs to discover new indications via phenotypic screening of a panel of 19 well-characterized cell lines derived from solid tumors seen in children and adolescents. The goal is to identify approved drugs with previously unrecognized anticancer properties that has the potential to reveal new mechanisms and biological processes involved in carcinogenesis or drug resistance. We employed a titration-based paradigm (quantitative high-throughput screening or qHTS), where all compounds were tested at multiple concentrations for their effect on cell viability. Concentration-response curves (CRCs) were derived directly from the primary screen, and both potency and efficacy values were used to identify compounds with robust bioactivity profiles. We screened the NIH Chemical Genomics Center (NCGC) Pharmaceutical Collection (NPC) and Mechanism Interrogation Plate (MIPE) small molecule collections of approved and investigational compounds against these cell lines; and measured metabolically active cells after 48 hours of compound treatment as a proxy for cell viability.
# Assay Submitter: Nathalia J. Martinez, National Center for Advancing Translational Sciences, National Institutes of Health, Rockville, MD, USA; email: natalia.martinez@nih.gov
# [1] Shen, M et al. Quantitative high-throughput phenotypic screening of pediatric cancer cell lines identifies multiple opportunities for drug repurposing. Oncotarget 2017 Dec 19;9(4):4758-4772. PMID 29435139.
# The cells were obtained from University of North Carolina (UNC), Pediatric Preclinical Testing Program (PPT), and Coriell Institute (CI).
# qHTS cell viability assay:
# Cells were assayed in growth media at a density of 500-1,000 cells/well. Five microliters of cells were dispensed into 1,536-well, white, solid-bottom, TC-treated plates (Greiner Bio One) using a multidrop dispenser and incubated at 37 degrees C, 5% CO2, under a humidified atmosphere for 5 hours. Twenty-three nanoliters of compounds and controls (neutral control DMSO or positive control bortezomib at final concentration of 2.3 µM) were subsequently transferred by Kalypsys pintool. For primary screens, the MIPE collection was tested at 11-point dilutions (final concentrations range from 0.78 nM to 46 µM) and the NPC collection at 8-point dilutions (final concentrations range from 0.59nM to 46 µM). Compounds tested in follow-up screens were assayed at 11-point dilutions. Cells were incubated for 48 hours, followed by addition of 3 uL of CellTiter-Glo (Promega). After a 15 min incubation at room temperature, samples were analyzed for luminescence intensity using a ViewLux High-throughput CCD imager equipped with clear filters.
# Potency is read from the fitted curve at half-maximal effect.
Compound,"activity change, negative = cytotoxic",Potency
CC(C)(C)NC[C@H](O)c1ccc(O)cc1Cl,-7.08%,
Cc1c(C(=O)Nc2cccc(C(F)(F)F)c2)cc(-c2ccccc2)n1CCCN1CCOCC1,,13.2 µM (active)
CCCCC(CC)COC(=O)c1ccccc1C(=O)OCC(CC)CCCC (stereo not given),-8.07% [at 92.7 µM],
C=CCON=C(C[C@H]1O[C@@H]2O[C@]3(C)CC[C@@H]4[C@H](C)CC[C@@H]([C@H]1C)[C@@]24OO3)[C@H]1O[C@@H]2O[C@]3(C)CC[C@H]4[C@H](C)CC[C@@H]([C@@H]1C)[C@@]24OO3,,0.332 µM (active)
Cc1[nH]nc2ccc(-c3cncc(OC[C@@H](N)Cc4c[nH]c5ccccc45)c3)cc12,,0.264 µM (active)
CCOP(=O)(NC(C)C)Oc1ccc(SC)c(C)c1 (stereo not given),25% [at 92.7 µM],
CC(C)(O)C=CC(=O)[C@](C)(O)[C@H]1[C@H](O)C[C@]2(C)[C@@H]3CC=C4[C@@H](C=C(O)C(=O)C4(C)C)[C@]3(C)C(=O)C[C@@]12C,,0.0332 µM (active)
CC(C)(O)C(=O)Nc1ccc([N+](=O)[O-])c(C(F)(F)F)c1,,0.935 µM (active)
OCCCBr,-26.4% [at 92.7 µM],
CSCC[C@@H](NC(=O)[C@@H](Cc1ccccc1)NC(=O)CNC(=O)CNC(=O)[C@@H](N)Cc1ccc(O)cc1)C(=O)O,-9.72%,
C[C@H]1CCCC=CC2C[C@H](O)C[C@@H]2[C@H](O)C=CC(=O)O1 (stereo not given in full),,0.001 µM (active)
CCOCCOC(C)=O,-11.3% [at 92.7 µM],
Oc1ccc2c3c1O[C@H]1[C@@H](O)C=C[C@H]4[C@@H](C2)NCC[C@@]341,-28.5% [at 92.7 µM],
O=C(O)COc1nc(Cl)c(Cl)cc1Cl,,0.001 µM (active)
CC=C(C)C(=O)O[C@H]1C(C)=C2[C@@H]3OC(=O)[C@@](C)(O)[C@@]3(O)[C@@H](OC(=O)CCC)C[C@](C)(OC(C)=O)[C@@H]2[C@@H]1OC(=O)CCCCCCC,,0.0187 µM (active)
C=C[C@@H]1CN2CCC1C[C@@H]2[C@@H](O)c1ccnc2ccccc12 (stereo not given in full),,9.35 µM (active)
Nc1ccc([N+](=O)[O-])cc1,13% [at 92.7 µM],
CC[C@@]1(O)C(=O)OCc2c1cc1n(c2=O)Cc2cc3ccccc3nc2-1,,0.0074 µM (active)
CCN1CCN(C(=O)Cc2ccc(Nc3ncc(F)c(Nc4ccc(C(=O)Nc5ccccc5Cl)cc4)n3)cc2)CC1,,5.26 µM (active)
CC(N[C@H]1C[C@H]1c1ccccc1)c1ccc2c(c1)OCCO2 (stereo not given in full),26%,

Compound,"activity change, negative = cytotoxic",Potency
CC(=O)O[C@@]12CO[C@H]1C[C@H](O)[C@@]1(C)C(=O)[C@H](O)C3=C(C)[C@@H](O)C[C@@](O)([C@@H](OC(=O)c4ccccc4)[C@@H]21)C3(C)C,,1.32 µM (active)
O=C(NCC1CCOCC1)c1cnc(Nc2ccc(Cl)cc2Cl)nc1C(F)(F)F,,3.32 µM (active)
CCN(CC)C(=O)c1ccc(C2=CC3(CCNCC3)Oc3cccc(O)c32)cc1,-18.9%,
N#C[C@H](O[C@@H]1O[C@H](CO[C@@H]2O[C@H](CO)[C@H](O)[C@H](O)[C@H]2O)[C@H](O)[C@H](O)[C@H]1O)c1ccccc1,,10.5 µM (active)
c1cc2c(cc1[C@H]1OC[C@H]3[C@H]1CO[C@H]3c1ccc3c(c1)OCO3)OCO2,18.4%,
COc1ccc(C(=O)c2c(C)n(CCN3CCOCC3)c3cc(I)ccc23)cc1,,1.48 µM (active)
Cc1cc(O)ccc1Cl,-7.47%,
CC(=Cc1csc(C)n1)[C@@H]1C[C@H]2O[C@@H]2CCC[C@H](C)[C@@H](O)[C@@H](C)C(=O)C(C)(C)[C@@H](O)CC(=O)O1,,0.001 µM (active)
C1CCC(NC2CCCCC2)CC1,6.8%,
C[C@]12CC[C@H]3[C@@H](CCC4=CC(=O)CC[C@@]43C)[C@H]1CC[C@H]2O,-44.7%,
O=C(Nc1ccccc1-c1ccc(Cl)cc1)c1cccnc1Cl,11.3% [at 92.7 µM],
O=S(=O)(O)C(F)(F)C(F)(F)C(F)(F)C(F)(F)F,-14.8% [at 92.7 µM],
COc1ccc(N(C(=O)Oc2c(C)cccc2C)c2ccnc(Nc3ccc(N4CCN(C)CC4)cc3)n2)c(OC)c1,,1.32 µM (active)
CN(C)NC(=O)CCC(=O)O,-29.7%,
C[C@]12CCC(=O)C(O)=C1CC[C@@H]1[C@H]3CCC(=O)[C@@]3(C)CC[C@@H]12,-3.99%,
COC(C)(C)CCCC(C)C/C=C/C(C)=C/C(=O)OC(C)C (stereo not given),11.6%,
O=C(O)c1cc(Oc2ccc(C(F)(F)F)cc2Cl)ccc1[N+](=O)[O-],-17.1%,
CC1=C(O)C(=O)C=C2C1=CC=C1[C@@]2(C)CC[C@@]2(C)[C@@H]3C[C@](C)(C(=O)O)CC[C@]3(C)CC[C@]12C,,0.833 µM (active)
CCCN(CCC)c1c([N+](=O)[O-])cc(S(N)(=O)=O)cc1[N+](=O)[O-],,38.6 µM (active)
C[C@]12Cc3cn[nH]c3C[C@@H]1CC[C@@H]1[C@H]2CC[C@@]2(C)[C@H]1CC[C@]2(C)O,,0.469 µM (active)
